The values that follow come from the supplement of paper PMC10681739.

Test [1] has as its target T1, ETS1 (UniProt P14921).
T1 sequence: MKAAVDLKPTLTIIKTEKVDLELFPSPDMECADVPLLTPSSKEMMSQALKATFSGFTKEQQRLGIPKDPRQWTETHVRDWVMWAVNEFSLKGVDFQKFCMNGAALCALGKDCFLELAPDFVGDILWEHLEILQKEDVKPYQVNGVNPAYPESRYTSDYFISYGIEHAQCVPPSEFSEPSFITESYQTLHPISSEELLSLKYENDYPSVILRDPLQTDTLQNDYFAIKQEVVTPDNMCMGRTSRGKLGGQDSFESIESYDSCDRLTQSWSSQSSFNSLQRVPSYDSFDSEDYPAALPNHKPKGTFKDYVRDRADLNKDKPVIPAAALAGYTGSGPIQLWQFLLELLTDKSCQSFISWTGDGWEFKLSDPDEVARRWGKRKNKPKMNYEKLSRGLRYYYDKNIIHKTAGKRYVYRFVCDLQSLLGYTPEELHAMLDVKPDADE
Briefly: ETS1 binding intensity (PBM fluorescence), ETS1 alone (arbitrary fluorescence units); higher = stronger binding. To be noted: ETS1 concentration 1 nM; RUNX1 concentration 0 nM.

Test [2] addresses RUNX1 (UniProt Q01196). In words: RUNX1 binding intensity (PBM fluorescence), RUNX1 alone (arbitrary fluorescence units); higher = stronger binding. The settings on record: RUNX1 concentration 2 nM; ETS1 concentration 0 nM. How it is done: (§1)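 Cooperative gcPBM on 36-bp genomic probes with neighbouring ETS1 and RUNX1 sites. Recombinant human RUNX1 (2 nM) was incubated alone or with ETS1 (25 nM) and detected with anti-RUNX1 antibody plus Alexa488 secondary. Values are medians over 4 replicate spots; the RUNX1+ETS1 data were normalised to the RUNX1-only data. The probes sit in constant array flanks that are not printed.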

Test [3] has as its target T1, ETS1. Briefly: ETS1 binding intensity (PBM fluorescence) in presence of RUNX1, normalised to ETS1-only experiment (arbitrary fluorescence units); higher = stronger binding. To be noted: ETS1 concentration 1 nM; RUNX1 concentration 25 nM.
Test [4] addresses RUNX1 (UniProt Q01196). Briefly: RUNX1 binding intensity (PBM fluorescence) in presence of ETS1, normalised to RUNX1-only experiment (arbitrary fluorescence units); higher = stronger binding. To be noted: RUNX1 concentration 2 nM; ETS1 concentration 25 nM. How it is done: as §1
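For RUNX1 binding intensity (PBM fluorescence) in presence of ETS1, normalised to RUNX1-only experiment in this document: Full-length recombinant human ETS1 or RUNX1 bound to double-stranded 36-bp genomic probes on microarrays, detected by protein-specific primary antibody and Alexa488 secondary, spot fluorescence as median of four replicate spots.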
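For RUNX1 binding intensity (PBM fluorescence), RUNX1 alone in this document: Full-length recombinant human RUNX1 bound to double-stranded 36-bp genomic probes on a high-density microarray, scored as Alexa488 fluorescence per spot via anti-RUNX1 antibody, median of four replicate spots.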

Sequence of RUNX1 (Q01196 whole entry): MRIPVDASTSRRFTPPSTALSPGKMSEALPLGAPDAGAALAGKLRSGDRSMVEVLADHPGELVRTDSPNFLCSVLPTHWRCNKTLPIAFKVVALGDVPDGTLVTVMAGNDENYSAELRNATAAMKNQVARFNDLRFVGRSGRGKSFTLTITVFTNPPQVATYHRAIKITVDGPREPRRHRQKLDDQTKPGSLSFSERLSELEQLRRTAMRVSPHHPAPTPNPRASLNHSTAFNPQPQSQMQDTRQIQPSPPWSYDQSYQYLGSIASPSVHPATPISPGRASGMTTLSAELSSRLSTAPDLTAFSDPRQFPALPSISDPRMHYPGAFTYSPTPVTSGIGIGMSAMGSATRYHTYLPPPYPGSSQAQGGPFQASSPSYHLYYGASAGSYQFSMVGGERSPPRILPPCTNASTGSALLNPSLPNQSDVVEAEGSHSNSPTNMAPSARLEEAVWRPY

In the case of ATCAGTCAACTTCCCCCACTCCCTCCCACAAAGAAA, the values for the ETS1 binding intensity with ETS1 [1] and with ETS1 [3] were 1010 and 979, respectively. Besides, the RUNX1 binding intensity in the test with RUNX1 [2] was 1400; with RUNX1 [4], 1300.

In the case of CATTTACAGAAAAGGAAACCGCAAGTTTGAGCAAGT, the ETS1 binding intensity worked out at 976 with ETS1 [1] and 2150 in the test with ETS1 [3]. In addition, the values for the RUNX1 binding intensity with RUNX1 [2] and with RUNX1 [4] were 25200 and 30700, respectively.

TCCACATCCTGCTCCTCGGGTTTGCGGCGAGGACTC: the ETS1 binding intensity amounted to 593 with ETS1 [1] and 1010 in the test with ETS1 [3]. The RUNX1 binding intensity with RUNX1 [2] was 809; with RUNX1 [4], 2660.

With AGACGGGACCGGAAGCCGGGCCGCAGGCGGCCGGGC, the ETS1 binding intensity stood at 5400 in the test with ETS1 [1] and 6650 with ETS1 [3]. Further, the RUNX1 binding intensity with RUNX1 [2] came to 811; in the test with RUNX1 [4] it was 1240.

In the case of ACGCGCTCCCTCACTTCCTGCGGCTTTTGGTCCCTC, the ETS1 binding intensity with ETS1 [1] stood at 1310; with ETS1 [3], 1500. The RUNX1 binding intensity with RUNX1 [2] came out at 1880; with RUNX1 [4], 2800.

With GAGGAAGAGTCTTCCTGTAACCACTAGAGGGCGCTG, the ETS1 binding intensity was 592 with ETS1 [1] and 663 with ETS1 [3]. Moreover, the RUNX1 binding intensity with RUNX1 [2] was 705; with RUNX1 [4] it was 960.

Consider GCGGGCAGGATCTTCCTGTGGTTTGCCTTGCCCACT, for which the ETS1 binding intensity with ETS1 [1] was found to be 388; in the test with ETS1 [3], 653. For the same sequence, the RUNX1 binding intensity in the test with RUNX1 [2] was determined as 904; with RUNX1 [4], 2190.

As for AGCTGAGAGCCTGCCGGAAGCCACAGCTTCTTCTCG, the results for the ETS1 binding intensity in the test with ETS1 [1] and with ETS1 [3] were 4180 and 5670, respectively. For the same sequence, the RUNX1 binding intensity in the test with RUNX1 [2] was 801; with RUNX1 [4], 1200.

Take CCCAAGCTACGGAAGTTAAACCTCAAACATGAAATC: the ETS1 binding intensity in the test with ETS1 [1] was 1110; with ETS1 [3], 1420. The RUNX1 binding intensity is 1040 with RUNX1 [2] and 1410 with RUNX1 [4].

As for CCAAGCACTTCCTGCTGTTAGCTTTGTGGGCTGAGT, the ETS1 binding intensity with ETS1 [1] was 826; with ETS1 [3], 1020. The RUNX1 binding intensity stood at 860 with RUNX1 [2] and 1600 with RUNX1 [4].

In the case of GTTGGGAGGCGCACATCCGGCGGTTACCCGGTGCTT, the ETS1 binding intensity in the test with ETS1 [1] was 2360; with ETS1 [3], 3090. Further, the RUNX1 binding intensity in the test with RUNX1 [2] came out at 785; in the test with RUNX1 [4], 1560.

On to TACAGGAACTTCCTGCGCGGCTGCTGTGGTTGCGAG, for which the results for the ETS1 binding intensity in the test with ETS1 [1] and in the test with ETS1 [3] were 794 and 1350, respectively. The RUNX1 binding intensity with RUNX1 [2] was 684; in the test with RUNX1 [4], 1680.

Take CGGGTTGGGCAGGAAGCAGCATGACCGCAGTGGGTC: the ETS1 binding intensity in the test with ETS1 [1] came out at 1740; with ETS1 [3], 17000. Further, the RUNX1 binding intensity with RUNX1 [2] was 959; with RUNX1 [4], 3250.

CCTGTCCGGAAGTCCTGAGAGGGAATCGCCCGCAAA: the ETS1 binding intensity in the test with ETS1 [1] turned out to be 2300; with ETS1 [3], 5360. The results for the RUNX1 binding intensity with RUNX1 [2] and with RUNX1 [4] were 963 and 1690, respectively.

For GGGTGCAGACGGGAAGTTGCGGCTGCCAGCGAAGCT, the ETS1 binding intensity with ETS1 [1] was 1680; in the test with ETS1 [3], 2530. For the same sequence, the RUNX1 binding intensity with RUNX1 [2] came out at 741; in the test with RUNX1 [4] it was 1270.

For AGGCCTCGCTTCCTCTCCTGACCACACCCTGCAGCT, the ETS1 binding intensity with ETS1 [1] amounted to 446; with ETS1 [3] it was 590. Also, the RUNX1 binding intensity came out at 1160 with RUNX1 [2] and 1800 with RUNX1 [4].

With AGCGGCTGCACAGGAAGTTGGTTTTCACAAAGGCAA, the results for the ETS1 binding intensity in the test with ETS1 [1] and with ETS1 [3] were 5520 and 6650, respectively. The RUNX1 binding intensity with RUNX1 [2] came out at 658; in the test with RUNX1 [4], 1190.

As to TAAGGATGTGTGGCTTCCAGATCAAAAACCGCAAAA, the figures for the ETS1 binding intensity with ETS1 [1] and in the test with ETS1 [3] were 516 and 3920, respectively. The RUNX1 binding intensity with RUNX1 [2] amounted to 7590; with RUNX1 [4], 10600.

For GAAGAGAAAGGAAACGGCTCGCGGTTTCTGGGGTTC, the results for the ETS1 binding intensity with ETS1 [1] and with ETS1 [3] were 822 and 3150, respectively. Besides, the values for the RUNX1 binding intensity with RUNX1 [2] and in the test with RUNX1 [4] were 738 and 1280, respectively.

With CACCTGGCCCGGACGGCTGCGGTCTGGAGGGCTGTC, the results for the ETS1 binding intensity with ETS1 [1] and in the test with ETS1 [3] were 386 and 792, respectively. In addition, the RUNX1 binding intensity is 1650 with RUNX1 [2] and 2050 in the test with RUNX1 [4].

GAGCCCAACCGGCATCCGTCGCGGTTGGACGTGGGC: the figures for the ETS1 binding intensity in the test with ETS1 [1] and with ETS1 [3] were 343 and 490, respectively. Further, the RUNX1 binding intensity in the test with RUNX1 [2] came out at 761; with RUNX1 [4] it was 1070.

For CATTGATCAAAGACAGGATGTGGTAACAGGCAGTTA, the ETS1 binding intensity amounted to 8340 in the test with ETS1 [1] and 39500 with ETS1 [3]. In addition, the RUNX1 binding intensity with RUNX1 [2] was determined as 760; with RUNX1 [4], 3100.

TCTTGTTTCTTCCGTTACCGGAGCGCGGTCACGTGA: the ETS1 binding intensity worked out at 455 with ETS1 [1] and 438 with ETS1 [3]. In addition, the RUNX1 binding intensity with RUNX1 [2] was 979; with RUNX1 [4], 1570.

Turning to GGTTCGCGGCTTCCGGGACATTTGTACCGCAGGGGG, the ETS1 binding intensity with ETS1 [1] turned out to be 960; in the test with ETS1 [3] it was 2330. The figures for the RUNX1 binding intensity with RUNX1 [2] and with RUNX1 [4] were 759 and 1510, respectively.

Take GCTGACCCGGAAGCGCTCGTGACCACCATCTCCGAC: the ETS1 binding intensity with ETS1 [1] came out at 1760; in the test with ETS1 [3] it was 2590. Also, the values for the RUNX1 binding intensity in the test with RUNX1 [2] and with RUNX1 [4] were 912 and 1370, respectively.

As for GCCCGCGGCTCCGGAAGCGGCTGCGGCCCCGACCGG, the ETS1 binding intensity with ETS1 [1] came to 3000; with ETS1 [3], 3860. The RUNX1 binding intensity is 678 with RUNX1 [2] and 1040 in the test with RUNX1 [4].

With AGCTTGCGCAGGAAGTCTGCGGCAGGAGGGCGTCCT, the results for the ETS1 binding intensity in the test with ETS1 [1] and in the test with ETS1 [3] were 1920 and 2760, respectively. The figures for the RUNX1 binding intensity with RUNX1 [2] and in the test with RUNX1 [4] were 687 and 908, respectively.

In the case of TCTTGAGGGTCAGGATGTGGTGAGGCCAGAGAAGGC, the ETS1 binding intensity with ETS1 [1] turned out to be 951; with ETS1 [3] it was 2120. Besides, the results for the RUNX1 binding intensity with RUNX1 [2] and in the test with RUNX1 [4] were 808 and 1420, respectively.

For GAGGACTTCCGGGTGCGTGTGATATCTGCGGGCCCG, the ETS1 binding intensity with ETS1 [1] turned out to be 802; with ETS1 [3], 793. The RUNX1 binding intensity in the test with RUNX1 [2] turned out to be 703; in the test with RUNX1 [4], 2110.

Turning to CCCACTTCCTGTCTGCTTCCCTCCACCGCTCAGACC, the values for the ETS1 binding intensity with ETS1 [1] and with ETS1 [3] were 2890 and 2650, respectively. In addition, the RUNX1 binding intensity was found to be 1890 with RUNX1 [2] and 4290 with RUNX1 [4].

For CTGAAGAGGAAATGTATTCCTCATGTTGTGGTTGGC, the figures for the ETS1 binding intensity with ETS1 [1] and in the test with ETS1 [3] were 742 and 1980, respectively. For the same sequence, the figures for the RUNX1 binding intensity with RUNX1 [2] and with RUNX1 [4] were 860 and 878, respectively.

With AGCACAAACCCAGGATGTGGTAAATGAAATGAAAAA, the ETS1 binding intensity with ETS1 [1] was 1260; with ETS1 [3], 5210. Moreover, the RUNX1 binding intensity stood at 858 in the test with RUNX1 [2] and 1460 in the test with RUNX1 [4].

In the case of GCAAACAGCACATCCGGTGTGGTCGACGGGTCCTCC, the ETS1 binding intensity with ETS1 [1] was found to be 5820; with ETS1 [3] it was 6160. Also, the values for the RUNX1 binding intensity with RUNX1 [2] and in the test with RUNX1 [4] were 728 and 1830, respectively.

With AAAGAGGAAATCACATACCCGAAAACCACATGCACA, the ETS1 binding intensity with ETS1 [1] is 513; in the test with ETS1 [3] it was 1050. In addition, the RUNX1 binding intensity in the test with RUNX1 [2] turned out to be 944; with RUNX1 [4], 1200.

Take GGCGGTGACCGGAAGAGCTGAGTCACCGCAGGCGAC: the figures for the ETS1 binding intensity with ETS1 [1] and with ETS1 [3] were 4020 and 11300, respectively. Further, the RUNX1 binding intensity worked out at 813 with RUNX1 [2] and 1600 in the test with RUNX1 [4].

As for TCCAGCGGAAGGGGGCATCTTTGCGGCAGAGGCAGC, the results for the ETS1 binding intensity with ETS1 [1] and with ETS1 [3] were 470 and 431, respectively. In addition, the RUNX1 binding intensity in the test with RUNX1 [2] stood at 764; with RUNX1 [4], 979.

For TACCCAGAAAGGAAGTGGAACCTGCGGTGAGGCCCC, the ETS1 binding intensity was found to be 1130 in the test with ETS1 [1] and 5650 in the test with ETS1 [3]. The RUNX1 binding intensity with RUNX1 [2] amounted to 875; with RUNX1 [4] it was 1950.
